{"source": "PubChem BioAssay", "data": [{"tested_on": "PRMT1 (protein arginine N-methyltransferase 1)", "assay": "small molecules binding arginine methyltransferase PRMT1 – biochemical, small-molecule microarray, 635 nm fluorescence, primary screen (AID 1088);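 note: binding of Prmt1 protein to compounds spotted on small-molecule microarray slides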", "details": "higher = more signal", "values": [{"molecule": "COCC(=C=CC[C@H](O)c1ccc(OCCO)cc1)CCO", "composite z-score": 1.18}, {"molecule": "CCOC(=O)C[C@H]1[C@H](OC(=O)Cc2ccc3c(c2)OCO3)[C@@H](NC(=O)c2ccc3ccccc3n2)c2cc(OCCCO)ccc2N1C(=O)c1ccccc1", "composite z-score": 0.299}, {"molecule": "COc1ccc([Si](C)(C)[C@@H]2[C@@H](CC(=O)N3CCC[C@H]3CO)O[C@]3(C(=O)N(Cc4cccc(N5C(=O)COc6ccccc65)c4)c4ccccc43)[C@H]2C)cc1", "composite z-score": 1.57}, {"molecule": "COc1ccc(CCNC(=O)[C@@H]2c3ccccc3C(=O)N(C3CCCCC3)[C@H]2c2ccc(CO)cc2)cc1", "composite z-score": 0.399}, {"molecule": "NCCCCCNC(=O)[C@@H]1C[C@@H]2C(=O)N[C@@H](CCCCN)C(=O)N2[C@@H]1c1ccc(O)cc1", "composite z-score": 1.53}, {"molecule": "NC(=O)[C@H]1[C@@H]2C(=O)O[C@@H](c3ccccc3)[C@@H](c3ccccc3)N2[C@@H](c2ccc(OCCO)cc2)[C@]12C(=O)Nc1ccc(C#CCCO)cc12", "composite z-score": 1.41}, {"molecule": "CCCCC(O)C1C=CC2C(=O)N(C)C(=O)C2N1N(c1ccccc1)c1ccccc1", "note": "(stereo not drawn)", "composite z-score": 1.56}, {"molecule": "CCCC[C@@H](O)C1=C(COC)C[C@H]2C(=O)N(C)C(=O)[C@H]2[C@H]1CO", "composite z-score": 0.0449}, {"molecule": "C=C(COC)/C(=C/C[C@H](OC(=O)c1ccncc1)c1ccccc1OCCO)c1cc(C(=O)OC)ccc1OC", "composite z-score": 1.44}, {"molecule": "COC(=O)C1(CC(C)C)C=C2C(=C(c3ccccc3)C(=O)C2C)CN1", "note": "(stereo not drawn)", "composite z-score": -0.291}, {"molecule": "CCOc1cc(C(O)C2C=CC3C(=O)NC(=O)C3N2Nc2ccc(Cl)cc2Cl)ccc1O", "note": "(stereo not drawn)", "composite z-score": -1.54}, {"molecule": "Cc1ccc(S[C@]2(C(=O)NC(C)C)CC(=O)N(Cc3cc(C(F)(F)F)cc(C(F)(F)F)c3)[C@@H]2c2ccc(CO)cc2)cc1", "composite z-score": -0.44}, {"molecule": "CCCCCCCCCC(O)C1C=CC2C(=O)N(c3ccccc3)C(=O)C2N1Nc1cc(OC)c(OC)c(OC)c1", "note": "(stereo not drawn)", "composite z-score": 0.619}, {"molecule": "COc1cc(C(O)C2C=CC3C(=O)N(C)C(=O)C3N2Nc2ccccc2)cc(OC)c1OC", "note": "(stereo not drawn)", "composite z-score": 1.33}, {"molecule": "CCOC(=O)C1=C[C@@H](C(C)C)N(S(=O)(=O)c2ccc(C)cc2)[C@H]1c1ccc(C(F)(F)F)cc1", "composite z-score": 1.35}, {"molecule": "CC(C)C(CO)N1C(=O)[C@@H]2C3C(=O)OCCC/C=C\\[C@H]3OC23C=CCN(c2ccc4ccccc4c2)C(=O)[C@@H]13", "note": "(stereo partly drawn)", "composite z-score": -0.403}, {"molecule": "CCCCN1CC=CC23O[C@@H]4/C=C\\CCCOC(=O)C4[C@H]2C(=O)N(CCO)[C@@H]3C1=O", "note": "(stereo partly drawn)", "composite z-score": -0.328}, {"molecule": "CC(C)C(CO)N1C(=O)[C@@H]2C3C(=O)OCCC/C=C\\[C@H]3OC23C=CCN(Cn2nnc4ccccc42)C(=O)[C@@H]13", "note": "(stereo partly drawn)", "composite z-score": 0.828}, {"molecule": "C=CC[C@@]1(C(=O)NCCCOC)N=C(c2ccc(OCCCO)cc2)O[C@@H]1c1ccccc1N=[N+]=[N-]", "composite z-score": 1.14}, {"molecule": "C=CCNC(=O)[C@@H]1[C@H]2C(=O)O[C@H](c3ccccc3)[C@H](c3ccccc3)N2[C@H](c2ccccc2OCCO)[C@@]12C(=O)N(C(=O)OCCOC)c1ccc(C#CC3(O)CCCCCC3)cc12", "composite z-score": 1.56}, {"molecule": "COCCOC(=O)N1C(=O)[C@@]2(c3cc(C#CCC(C(=O)OC)C(=O)OC)ccc31)[C@H](c1ccc(OCCO)cc1)N1[C@H](c3ccccc3)[C@H](c3ccccc3)OC(=O)[C@H]1[C@@H]2C(=O)N1CCc2cc(OC)c(OC)cc2C1", "composite z-score": 1.55}, {"molecule": "C=CCN1C(=O)[C@]2(CCC(=O)OC(C)(C)C)N=C(c3ccc(OCCCO)cc3)O[C@@H]2c2ccccc21", "composite z-score": 1.08}, {"molecule": "C#CCN(Cc1ccccc1Br)[C@H](/C=C/c1ccccc1)[C@@H](O)Cc1ccccc1", "composite z-score": -0.384}, {"molecule": "O=C1N(CCS(=O)(=O)c2ccccc2)c2ccccc2[C@H]2OC(c3ccc(OCCCO)cc3)=N[C@@]12Cc1ccccc1", "composite z-score": 1.55}, {"molecule": "COCCOC(=O)N1C(=O)[C@@]2(c3cc(C#CC4(O)CCCCCC4)ccc31)[C@H](c1ccc(O)cc1)N1[C@H](c3ccccc3)[C@H](c3ccccc3)OC(=O)[C@H]1[C@@H]2C(=O)N1CCN(c2ncccn2)CC1", "composite z-score": 1.55}, {"molecule": "CO[C@H]1O[C@H](CO)[C@@H](OC(=O)Nc2ccccc2)[C@H](OC(=O)c2cc3ccccc3[nH]2)[C@H]1OC(=O)c1cc2ccccc2[nH]1", "composite z-score": 0.499}, {"molecule": "O=C1O[C@@H](c2ccccc2)[C@@H](c2ccccc2)N2[C@@H](c3ccc(OCCO)cc3)[C@]3(C(=O)Nc4ccc(C#CC5=CCCCC5)cc43)[C@@H](C(=O)NC[C@H](O)c3ccccc3)[C@H]12", "composite z-score": 1.36}, {"molecule": "CC1CC/C=C\\[C@H]2OC34C=CCN(c5ccc6ccccc6c5)C(=O)[C@H]3N(CCCO)C(=O)[C@@H]4C2C(=O)O1", "note": "(stereo partly drawn)", "composite z-score": -0.131}]}]}
